In PubChem BioAssay AID488857 (Sanford-Burnham Center for Chemical Genomics, 2010):
Out of some 1,400 compounds screened, about 560 (40%) were called active.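 The calls were made as follows: active = mean inhibition over duplicate tests at 10 µM above 50%; inactive = the rest.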 So high a share suggests a set chosen from earlier hits. The list shows a part of the results.

experiment: ASC/caspase-1 reporter retest in S. cerevisiae at one dose, specificity check for NALP1 project (AID 488857); conditions: S. cerevisiae ASC/Caspase-1, beta-galactosidase luminescence, 24 h; at 10 µM; hits give high values

SMILES	inhibition
CC(Cc1ccccc1)NC(=O)/C=C/c1ccc(Cl)cc1 (centres undefined)	71.7% (active)
Cc1ccc(-c2nc(N3CCOCC3)s[n+]2-c2ccccc2)cc1	61.9% (active)
Nc1cc(Cl)c2nonc2c1[N+](=O)[O-]	57.1% (active)
CN1/C(=C\C=C\C2=[N+](C)c3ccc4ccccc4c3C2(C)C)C(C)(C)c2ccccc21	99.7% (active)
Nc1ccc(C2(c3ccc(N)cc3)CN3CCC2CC3)cc1	35% (inactive)
Cc1cc2ccccn2c1C(C[N+](=O)[O-])c1c(F)cccc1Cl (centres undefined)	52.8% (active)
COc1cc(/C=C(/C)[N+](=O)[O-])ccc1OCc1ccccc1Cl	80.2% (active)
Clc1ccc2nc3c(c(-c4ccccc4)c2c1)CNCC3	57% (active)
C[C@H]1C[C@@H](C)C(=O)[C@@H]([C@H](O)CC2CC(=O)NC(=O)C2)C1	98.8% (active)
Nc1c2c(nc3sc4c(c13)CCCC4)CCCCC2	58.4% (active)
Nc1c2c(nc3sc4c(c13)CCCCC4)CCCC2	91.1% (active)
COc1cc2c(cc1OC)CN(c1ccc([N+](=O)[O-])c(C(F)(F)F)c1)CC2	69% (active)
Cc1cccc(N2C(=O)NC(=O)/C(=C/c3ccc([N+](=O)[O-])o3)C2=O)c1	45% (inactive)
COCCNCCOc1ccc(C(C)(C)c2ccccc2)cc1	52.3% (active)
CC1CCCC(C)N1/N=C/c1c[nH]c2ccc(Br)cc12 (centres undefined)	45.3% (inactive)
N#CCCn1cc(C(=O)NCc2ccccc2)c(-c2ccccc2)n1	39.2% (inactive)
CC(Cc1ccccc1Sc1ccccc1)N(C)C (centres undefined)	42.8% (inactive)
Cc1ccc(/C=C2\C(=O)NC(=O)N(CC3CCCO3)C2=O)s1 (centres undefined)	46.5% (inactive)
O=C(c1ccccc1)C(CN1CCCC1)c1ccccc1 (centres undefined)	25.8% (inactive)
CN[C@H]1C[C@H]2O[C@@](C)([C@H]1OC)n1c3ccccc3c3c4c(c5c6ccccc6n2c5c31)C(=O)NC4	99.2% (active)

SMILES	inhibition
CC1(C)C[C@H]2C=C(C=O)[C@]3(C=O)C[C@]3(C)[C@H]2C1	81.3% (active)
Fc1ccc(C(OCCN2CCCC2)c2ccc(Br)cc2)cc1 (centres undefined)	53.5% (active)
O=C1/C(=C/c2cccc([N+](=O)[O-])c2)N2CCC1CC2	51.1% (active)
O=C(c1cc2c(s1)-c1ccccc1OC2)N1CCC2(CC1)OCCO2	53.8% (active)
CCOCCN1CCN(c2nnc3n2-c2ccc(Cl)cc2C(c2ccccc2Cl)=NC3)CC1	30.9% (inactive)
CN1CCN(c2ccc(N)c(N3CCN(C)CC3)c2)CC1	31.1% (inactive)
CCCCN(Cc1ccccc1)C1CCN(CCc2ccccc2)CC1	52.6% (active)
CC(C)CCn1c(=O)c(C(=O)NCc2ccco2)c(O)c2ccccc21	44.8% (inactive)
CNC(=O)Oc1ccc2ncccc2c1	42.4% (inactive)
CN1C2CCC1/C(=C/c1ccccn1)C(=O)/C2=C\c1ccccn1	96.9% (active)
CSc1ncc(Cl)c(C(=O)O)n1 (tested in a mixture with another compound)	35.1% (inactive)
CCOc1cc(CNCCc2c[nH]c3ccccc23)cc(Cl)c1OCC	43.5% (inactive)
Cc1ccc(S(=O)(=O)NC(CC(=O)N2CCC3(CC2)OCCO3)c2ccco2)cc1 (centres undefined)	31.6% (inactive)
Cc1ccc(C)c(NC(=S)NCCc2cnc[nH]2)c1	42.5% (inactive)
CCCCCn1c(=O)c(C(=O)Nc2nc3ccccc3[nH]2)c(O)c2ccccc21	36.8% (inactive)
c1ccc2sc(NC3=NCCN3)nc2c1	100% (active)
O=C1/C(=C/c2cc3c(cc2Cl)OCO3)N2CCC1CC2	55% (active)
Cc1ccc(Cn2cc(C=O)c(-c3ccc(C)cc3)n2)cc1	67.5% (active)
CC(C)NS(=O)(=O)c1ccc(OCC(=O)N2CCN(C)CC2)cc1	17.6% (inactive)
